Reference: PubChem BioAssay (EPA / NIEHS)
Active and inactive are the calls of the source. How the source made its calls: active means hit-call score of the fitted dose curve at least 0.9, where 1 is the maximum; inconclusive means response in the unintended direction; inactive means score below 0.9.

Biological target: rat CYP3A2, Cyp3a2 (gene 266682) (UniProt P05183)
Assay: NVS_ADME_rCYP3A2: NovaScreen (NVS) CYP450-related Enzyme Activity (ADME) Assay for rat CYP3A2 (AID 2283128)
Procedure: NVS_ADME_rCYP3A2 is a biochemical, single-readout assay that uses extracted gene-proteins in a cell-free assay. Measurements were taken 0.5 hour after chemical dosing in a 96-well plate.NVS_ADME_rCYP3A2 is one of one assay component(s) measured or calculated from the NVS_ADME_rCYP3A2 assay. It is designed to make measurements of enzyme activity, a form of enzyme reporter, as detected with fluorescence intensity signals by Fluorescence technology.Data from the assay component NVS_ADME_rCYP3A2 was analyzed into 1 assay endpoint. This assay endpoint, NVS_ADME_rCYP3A2, was analyzed in the positive analysis fitting direction relative to Acetonitrile as the negative control and baseline of activity. Using a type of enzyme reporter, loss-of-signal activity can be used to understand changes in the enzymatic activity as they relate to the gene Cyp3a2. Furthermore, this assay endpoint can be referred to as a primary readout, because this assay has produced multiple assay endpoints where this one serves a enzymatic activity function. To generalize the intended target to other relatable targets, this assay endpoint is annotated to the cyp intended target family, where the subfamily is xenobiotic metabolism.
Binding assays used specific radioligands (tritiated, iodinated) with non-radioactive competitive displacement ligands in agonist or antagonist protocols (as indicated) and various reference compounds and inhibitors to titrate specific binding to receptors and transporters. Most enzyme assays (CYPs, kinases, phosphatases, proteases, HDACs) used recombinant protein and specific substrates (fluorescence mostly, some colorimetric and radioactive) and inhibitors, followed by a biochemical separation of substrate and product. All assays for the biochemical HTS were initially run in duplicate at a single concentration (10 uM for CYP450 assays and 25 uM for all others). Assay-chemical combinations meeting a pre-defined threshold (e.g., 30% inhibition and other criteria defined below) were then run in singleton concentration-response format with maximum concentration of 20 uM for CYPs and 50 uM for all others. Each assay was run with positive and negative controls, and concurrent controls on every plate. The follow-up (secondary) screen tested active chemical-pairs in concentration series, as well as a few additional assays not tested in the primary screen, some selected negative inactives, and several cases re-run in the concentration series for confirmatory purposes.

Sequence of rat CYP3A2, Cyp3a2 (gene 266682) (P05183 whole entry, looked up): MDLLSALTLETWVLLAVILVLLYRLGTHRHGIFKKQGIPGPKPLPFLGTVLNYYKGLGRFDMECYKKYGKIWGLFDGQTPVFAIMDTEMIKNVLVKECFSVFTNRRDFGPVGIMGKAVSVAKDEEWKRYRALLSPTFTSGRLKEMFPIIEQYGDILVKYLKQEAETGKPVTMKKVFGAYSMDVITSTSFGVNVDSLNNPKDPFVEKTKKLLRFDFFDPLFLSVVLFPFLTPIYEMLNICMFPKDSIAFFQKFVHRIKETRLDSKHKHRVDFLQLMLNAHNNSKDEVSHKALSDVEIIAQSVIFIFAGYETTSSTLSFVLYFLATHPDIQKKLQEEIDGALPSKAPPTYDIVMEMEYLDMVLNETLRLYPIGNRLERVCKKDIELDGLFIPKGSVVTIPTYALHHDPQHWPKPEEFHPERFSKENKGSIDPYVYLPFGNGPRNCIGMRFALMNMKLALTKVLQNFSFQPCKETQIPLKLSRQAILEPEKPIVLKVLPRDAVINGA

Row | SMILES | AC50 | outcome
1 | CCCN(CCC)c1c([N+](=O)[O-])cc(S(N)(=O)=O)cc1[N+](=O)[O-] | 2670 nM (active) | –
2 | CCOP(=S)(OCC)SCn1c(=O)oc2cc(Cl)ccc21 | 518 nM (active) | –
3 | CCOC(=O)CC(SP(=S)(OC)OC)C(=O)OCC (centres undefined) | 306 nM (active) | –
4 | C=CCC1=C(C)[C@@H](OC(=O)[C@@H]2[C@@H](C=C(C)C)C2(C)C)CC1=O | 7550 nM (active) | –
5 | O=C(Nc1ccccc1)Nc1ccnc(Cl)c1 | 6440 nM (active) | –
6 | C=CCC1=C(C)C(OC(=O)C2C(C=C(C)C)C2(C)C)CC1=O (centres undefined) | 6870 nM (active) | –
7 | CO/C=C(/C(=O)OC)c1ccccc1Oc1cc(Oc2ccccc2C#N)ncn1 | 6600 nM (active) | –
8 | CN(C)C(=S)SSC(=S)N(C)C | 2420 nM (active) | –
9 | CCON=C(CC)C1=C(O)CC(c2c(C)cc(C)cc2C)CC1=O (centres undefined) | 3000 nM (active) | –
10 | CS/C(C)=N/OC(=O)N(C)SN(C)C(=O)O/N=C(\C)SC | 3390 nM (active) | –
11 | Cc1ccc(-c2c(Cl)nc(C#N)n2S(=O)(=O)N(C)C)cc1 | 1100 nM (active) | –
12 | CC1COC(Cn2cncn2)(c2ccc(Oc3ccc(Cl)cc3)cc2Cl)O1 (centres undefined) | 1350 nM (active) | –
13 | COc1ccc(C(c2ccc(OC)cc2)C(Cl)(Cl)Cl)cc1 | – | inactive
14 | OC(c1ccc(Cl)cc1)(c1cncnc1)c1ccccc1Cl (centres undefined) | 5570 nM (active) | –
